Compound activity: PubChem BioAssay, National Center for Advancing Translational Sciences (NCATS)
Pf growth 48h – P. falciparum growth inhibition at 48 hours (one generation). P. falciparum luciferase growth in erythrocytes, 48 h. 5.9% of 310,000 active. AID 504832. Potency, µM (doses to about 28.7 µM), without a hit: at the highest dose activity change, negative = inhibition, most hits filed as inhibitors; further: potency means the concentration at half of the fitted maximal effect; on the % scale 0 is the no-effect control and ±100 the full control effect
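Luciferase-expressing P. falciparum in infected erythrocytes (2% hematocrit, 0.1% parasitemia final) in RPMI 1640/0.5% Albumax were exposed to compound for 48 hours at 37 C, 5% CO2; growth read as luminescence.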
Cycloheximide cs – counter-screen for Shiga toxin inhibitors: cycloheximide protein synthesis inhibition; cell reporter, cycloheximide protein synthesis inhibition counterscreen; max response, %; 12% of 300,000 active; AID 2314; in the data active means max response mostly above about 13%, no sharp cut-off; inactive means mostly below about 14%; further: read at 38.3 µM for the half of the compounds with a filed dose; 0% is about no effect
Shiga inhibitor – inhibitors of Shiga toxin in Vero cells; AID 2315; inhibition, % at 38.7 µM; Vero cells, Shiga toxin protein synthesis inhibition reporter; 9.2% of 290,000 active; in the data active means inhibition mostly above about 28%, no sharp cut-off; inactive means mostly below about 43%; further: 0% is about no effect
Pf growth 96h – P. falciparum growth inhibition at 96 hour, primary screen for plastid delayed-death inhibitors. Potency, µM (highest dose often 28.7 µM), for inactives: at the highest dose activity change, negative = inhibition, hits mostly inhibitors. 6.9% of 320,000 active. P. falciparum luciferase reporter growth, 96 h. AID 504834; further: potency means the concentration at half of the fitted maximal effect; on the % scale 0 is the no-effect control and ±100 the full control effect
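Compounds incubated with erythrocytes infected by luciferase-expressing P. falciparum (2% hematocrit, 0.05% parasitemia final) for 96 hours, 37 C in 5% CO2. Growth inhibition scored as decreased luciferase luminescence.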
NS1 function inh – influenza NS1 inhibition. Potency, µM (series often up to 46.1 µM), inactives show at the top dose activity, positive = more growth. 0.4% of 270,000 active. AID 2326; calls by dose curve; further: potency means the concentration at half of the fitted maximal effect; actives are rising curves; nearly all actives have a fitted effect of over 50% in size
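Growth recovery, yeast-based: influenza A NS1 expressed in S. cerevisiae causes slow growth, and suppressors are detected by OD600. The parent strain without NS1 is used as positive control.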
Numbers without * were called inactive. Only some compounds are listed: those with a hit (about 21% of all), similar ones and a draw of the others. Unless noted, the call rests on the fitted dose curve; in most records, active means well fitted inhibition curve with a large enough effect; inconclusive means small, poorly fitted or top-dose-only effect, or another doubt; inactive means no such curve, though single readings can be large or run the other way.

How did COc1cccc(CN(C(=O)Cn2nnc(-c3ccccc3F)n2)C(C(=O)NC(C)(C)C)c2ccncc2)c1 (configuration not stated) do in these assays?
Pf growth 48h: inconclusive; Cycloheximide cs: -1; Shiga inhibitor: -2; Pf growth 96h: 27%; NS1 function inh: -6%

How did CCOC(=O)C1=NN(C(=O)COc2ccccc2)C(O)(c2ccc(Br)cc2)C1 (configuration not stated) do in these assays?
Pf growth 48h: 20%; Cycloheximide cs: 5; Shiga inhibitor: -14; Pf growth 96h: 2.9µM*; NS1 function inh: -1%

How did CCN(c1cccc(C)c1)S(=O)(=O)c1ccc(-c2cc(C)no2)s1 do in these assays?
Pf growth 48h: inconclusive; Cycloheximide cs: 1; Shiga inhibitor: 14; Pf growth 96h: 12µM*; NS1 function inh: -4%

Results for Cc1ccc(S(=O)(=O)Nc2ccc(C(=O)Nc3cc(C)on3)cc2)cc1 ?
Pf growth 48h: -7%; Cycloheximide cs: -1; Shiga inhibitor: -5; Pf growth 96h: -12%; NS1 function inh: -5%

Results for O=c1[nH]c2ccccc2nc1C(F)(F)F ?
Pf growth 48h: 35%; Cycloheximide cs: 1; Shiga inhibitor: 11; Pf growth 96h: 2%; NS1 function inh: 2%

Results for COc1ccc(CN2CC(C(=O)NCCCN3CCCCC3)CC2=O)cc1 (configuration not stated) ?
Pf growth 48h: 23%; Cycloheximide cs: -1; Shiga inhibitor: 7; Pf growth 96h: -3%; NS1 function inh: -8%

Results for COc1ccc(S(=O)(=O)NCc2ccccn2)c(C)c1C ?
Pf growth 48h: 3%; Cycloheximide cs: -1; Shiga inhibitor: -9; Pf growth 96h: 7%; NS1 function inh: 5%

What do the screens show for `CCOc1ccccc1N1CCN(C(=O)CCCN2C(=O)c3cccc4cccc(c34)C2=O)CC1`?
Pf growth 48h: inconclusive; Cycloheximide cs: -3; Shiga inhibitor: -7; Pf growth 96h: 9.3µM*; NS1 function inh: -10%

Results for COc1ccc(Nc2nc3ccccc3n3cnnc23)cc1Cl ?
Cycloheximide cs: 35*; Shiga inhibitor: 34; Pf growth 96h: inconclusive; NS1 function inh: -4%

How did COc1ccc(NC(=O)CCn2cc(C)c3ccccc32)cc1 do in these assays?
Pf growth 48h: -3%; Cycloheximide cs: 48*; Shiga inhibitor: 56*; Pf growth 96h: -10%; NS1 function inh: -5%

What do the screens show for `O=C(CSCc1ccccc1)NCCc1ccc(F)cc1`?
Pf growth 48h: inconclusive; Cycloheximide cs: 17*; Shiga inhibitor: 30; Pf growth 96h: -12%; NS1 function inh: -1%

How did C=CCn1c(Cc2csc(N)n2)nnc1SCC(=O)OCC do in these assays?
Pf growth 48h: 4%; Cycloheximide cs: -3; Shiga inhibitor: -2; NS1 function inh: 6%

How did CCNC(=S)NNC(=O)c1cc(-c2cc(C)ccc2C)nc2ccccc12 do in these assays?
Pf growth 48h: inconclusive; Cycloheximide cs: 13; Shiga inhibitor: 8; Pf growth 96h: 5.2µM*; NS1 function inh: -1%

What do the screens show for `COc1ccc(-c2cc(C(=O)N(C)Cc3cccc(OC)c3OC)c3ccccc3n2)cc1OC`?
Pf growth 48h: 9.3µM*; Cycloheximide cs: 0; Shiga inhibitor: -7; Pf growth 96h: inconclusive; NS1 function inh: -1%

How did Clc1ccccc1C1SCC2Nc3ccccc3CN21 (configuration not stated) do in these assays?
Pf growth 48h: 2%; Cycloheximide cs: 49*; Shiga inhibitor: 47; Pf growth 96h: inconclusive; NS1 function inh: -1%

Results for Nn1cc(-c2ccccc2)nc1SCC(=O)N1CCN(S(=O)(=O)c2ccc3ccccc3c2)CC1 ?
Pf growth 48h: 9.3µM*; Cycloheximide cs: -2; Shiga inhibitor: -16; NS1 function inh: -9%

How did COc1cc(CN2CCN(C(=O)c3cccc4ccccc34)CC2)cc(OC)c1O do in these assays?
Pf growth 48h: 0%; Cycloheximide cs: -2; Pf growth 96h: 15µM*; NS1 function inh: -6%

Results for Cn1cc(C(=O)c2ccc(Cl)cc2Cl)cc1C(=O)N/N=C(\N)COc1ccc(F)cc1 ?
Pf growth 48h: inconclusive; Cycloheximide cs: 9; Shiga inhibitor: -4; NS1 function inh: -58%

What do the screens show for `CC(CCc1ccccc1)NC(=O)COc1cc(F)ccc1[N+](=O)[O-]` (configuration not stated)?
Pf growth 48h: 43%; Cycloheximide cs: -4; Shiga inhibitor: -14; Pf growth 96h: 0%

How did CC(C)CN1CCC(=O)N([C@H](CSc2ccc(Br)cc2)c2ccccc2)CC1 do in these assays?
Pf growth 48h: 48%; Cycloheximide cs: -2; Shiga inhibitor: 27; Pf growth 96h: 33%; NS1 function inh: -2%

What do the screens show for `CC(=O)COc1ccc2c3c(c(=O)oc2c1)CCCC3`?
Pf growth 48h: 45%; Cycloheximide cs: 17*; Shiga inhibitor: 50; NS1 function inh: -64%
